Consider 35 compounds from PubChem BioAssay.
Further: test concentration not given here.

The first assay in a line: A549 cell viability effects, profiling panel, calcein-AM fluorescence, 48 h, basal (AID 1162). Particulars: higher = more signal.
For `COC(=O)[C@@]1(Cc2ccccc2)[C@H]2c3cc(C(=O)N4CCCC4)n(Cc4c(CO)[nH]cc(C)c4=O)c3C[C@H]2CN1C(=O)c1ccccc1`, the z-score is -1.45.
Same read-out and setting: the value for `CCOc1cc(C(O)C2C=CC3C(=O)N(c4ccccc4)C(=O)C3N2Nc2ccc(C(C)C)cc2)ccc1O` (centres undefined) was -0.65; that for `CN(C)CCCCCCNC(=O)[C@@H]1C[C@@H]2C(=O)N3CCC[C@H]3C(=O)N2[C@@H]1c1ccc(O)cc1` was 1.26; that for `CCC(CC)C(O)C1C=CC2C(=O)N(c3ccccc3)C(=O)C2N1Nc1ccccc1` (centres undefined) was 0.857.
The same measure, in the same setting: as for `COC(=O)[C@@]1(Cc2ccc(OC)cc2)[C@H]2c3cc(C(=O)N4CCCC4)n(Cc4nc5ccccc5[nH]4)c3C[C@H]2CN1C(=O)c1ccccc1`, the figure is -0.43; as for `O=C1O[C@@H](c2ccccc2)[C@@H](c2ccccc2)N2[C@@H](c3ccc(OCCO)cc3)[C@]3(C(=O)Nc4ccc(C#CC5=CCCCC5)cc43)[C@@H](C(=O)N3CCCCCCC3)[C@H]12`, -0.364.
`O=C(O)[C@@]1(CCS(=O)(=O)c2ccccc2)N=C(c2ccc(OCCCO)cc2)O[C@H]1c1ccccc1`: the z-score was -0.932.
Same read-out and setting: the value for `C=CCNC(=O)[C@@H]1[C@H]2C(=O)O[C@H](c3ccccc3)[C@H](c3ccccc3)N2[C@H](c2ccc(OCCO)cc2)[C@@]12C(=O)N(C(=O)OCCOC)c1ccc(C#CCC(C(=O)OC)C(=O)OC)cc12` was -0.906; that for `[N-]=[N+]=Nc1ccccc1C[C@@]1(C(=O)N2CCCCC2)N=C(c2ccc(OCCCO)cc2)O[C@@H]1c1ccccc1` was 0.93; that for `CC(=O)n1cc(C(O)C2C=CC3C(=O)NC(=O)C3N2Nc2ccccn2)c2ccccc21` (centres undefined) was -0.407.
Consider `O=C1OCCC=C[C@H]2OC34C=CCN(c5ccc(Cl)cc5)C(=O)[C@H]3N(CCCO)C(=O)[C@@H]4C12` (some centres undefined), for which the z-score is 0.0676.
Same read-out and setting: the value for `CC(c1ccccc1)C(O)C1C=CC2C(=O)N(c3ccccc3)C(=O)C2N1Nc1ccccc1` (centres undefined) was -0.477; that for `CCOC(=O)C[C@H]1[C@H](OC(=O)c2ccc(-c3ccccc3)cc2)[C@@H](NC(=O)c2ccccc2)c2cc(OCCCO)ccc2N1C(=O)c1ccc2ccccc2n1` was -0.208.
Same read-out and setting: as for `CCCCN1CC=CC23O[C@@H]4C=CCOC(=O)[C@@H]4[C@H]2C(=O)N(CCCCCCO)[C@@H]3C1=O` (some centres undefined), the figure is 0.327; as for `COc1ccc(-c2cc3c(c(Cc4ccccc4)n2)[Si](C(C)C)(C(C)C)OC3)cn1`, -0.103; as for `COc1cc2c(cc1O)C(c1cccs1)N(Cc1ccc([N+](=O)[O-])o1)CC2` (centres undefined), 0.383.
The same measure, in the same setting: as for `[N-]=[N+]=NCc1ccccc1[C@@H]1OC(c2ccc(OCCCO)cc2)=N[C@]1(CCS(=O)(=O)c1ccccc1)C(=O)N1CCCCC1`, the figure is 1.26.
Regarding `CC(C)OC(=O)C=C1C[C@@H](c2cccc(Cl)c2)O[C@@H](c2cccc(Cl)c2)O1`, the z-score is -1.2.
`Cc1ccc(S[C@]2(C(=O)NCC(C)C)CC(=O)N(Cc3cc(C(F)(F)F)cc(C(F)(F)F)c3)[C@@H]2c2ccc(CO)cc2)cc1`: the z-score was -0.174.
Take `O=C(O)[C@H](Cc1ccccc1)n1cc(-c2ccccc2)nn1`: the z-score was -0.757.
The same measure, in the same setting: the value for `COC(=O)[C@@]1(Cc2ccc(OC)cc2)[C@H]2c3cc(C(=O)N(C)C)n(Cc4ccc(C(F)(F)F)nc4)c3C[C@H]2CN1C(=O)c1ccccc1` was 0.212; that for `CCCCC(O)C1C=CC2C(=O)N(C)C(=O)C2N1N1CCCCC1` (centres undefined) was -1.19; that for `C=CCNC(=O)[C@H]1[C@@H]2C(=O)O[C@@H](c3ccccc3)[C@@H](c3ccccc3)N2[C@@H](c2ccc(O)cc2)[C@]12C(=O)Nc1ccc(C#CCCO)cc12` was 0.838.
The same measure, in the same setting: the value for `CO[C@H]1O[C@H](CO)[C@@H](OC(=O)Nc2ccccc2-c2ccccc2)[C@H](OC(=O)Nc2ccccc2-c2ccccc2)[C@@H]1OC(=O)Nc1ccccc1-c1ccccc1` was -0.378.

The next assay can be described thus: adipocyte viability effects, profiling panel, cell-based, 3T3-L1 adipocytes, calcein-AM fluorescence, 48 h, basal (AID 1163). The following applies: 3T3-L1 adipocytes viability, higher = more signal.
Turning to `COc1ccc(C(=O)Nc2cccc(CN3C(=O)[C@]4(O[C@H](CCn5cc(CCO)nn5)[C@@H]([Si](C)(C)c5ccc(OC)cc5)[C@@H]4C)c4ccccc43)c2)cc1`, the z-score is -0.42.
For the compound `COC(=O)c1c2oc(c1C(=O)OC)C(=O)N[C@@H](C(C)C)Cn1cc(nn1)C1(CCCCC1)NC(=O)N[C@H](CO)CC2`, the z-score was -0.32.
Still for that read-out and setting: as for `O=C1NC(=O)C2C1C=CC(C(O)c1ccc(-c3ccccc3)s1)N2Nc1ccc(Cl)cc1Cl` (centres undefined), the figure is -0.901; as for `CCOC(=O)C[C@H]1[C@H](OC(=O)c2ccc(-c3ccccc3)cc2)[C@@H](NC(=O)c2ccccc2)c2cc(OCCCO)ccc2N1C(=O)Cc1ccc(OC)cc1`, 0.0615; as for `COC(=O)[C@@]1(Cc2ccc(OC)cc2)[C@H]2c3cc(C(=O)N4CCCC4)n(CCCNc4ncc(C(F)(F)F)cc4Cl)c3C[C@H]2CN1C(=O)c1ccccc1`, -1.03.
On the same count and under the same terms, as for `CC(=CC1CCCCC1)[C@@H](NC(=O)c1cccnc1)c1ccc(-c2ccccc2)cc1`, the figure is -0.671.
On the same count and under the same terms, as for `C=CCC(OC(C)=O)[C@@H]1[C@@H](N(Cc2ccc(-c3cccc(C(F)(F)F)c3)o2)C(=O)Cc2ccc(OC)cc2)c2cc(OCCCO)ccc2N1C(=O)c1ccc2ccccc2c1` (some centres undefined), the figure is 1.13; as for `CCOC(=O)C1=CC[C@@H](c2ccccc2)N(S(=O)(=O)c2ccc(C)cc2)[C@H]1c1ccc(CC)cc1`, -0.932; as for `O=c1cccc(-c2ccccc2Cl)o1`, 0.528.
Regarding `CCCCC(=C=CC[C@H](O)c1cccc(OCCO)c1)C[C@H](O)c1ccccn1`, the z-score is 1.2.
The same measure, in the same setting: the value for `COc1ccc([Si](C)(C)[C@@H]2[C@@H](CC(=O)N3CCC[C@H]3CO)O[C@]3(C(=O)N(Cc4cccc(I)c4)c4ccccc43)[C@H]2C)cc1` was 1.24.
On the same count and under the same terms, as for `COC(=O)[C@@]1(Cc2ccccc2)[C@H]2c3cc(C(=O)N4CCCC4)n(Cc4c(CO)[nH]cc(C)c4=O)c3C[C@H]2CN1C(=O)c1ccccc1`, the figure is -0.412; as for `CCOc1cc(C(O)C2C=CC3C(=O)N(c4ccccc4)C(=O)C3N2Nc2ccc(C(C)C)cc2)ccc1O` (centres undefined), -0.538; as for `CN(C)CCCCCCNC(=O)[C@@H]1C[C@@H]2C(=O)N3CCC[C@H]3C(=O)N2[C@@H]1c1ccc(O)cc1`, 1.09.
Still for that read-out and setting: the value for `CCC(CC)C(O)C1C=CC2C(=O)N(c3ccccc3)C(=O)C2N1Nc1ccccc1` (centres undefined) was -1.31.
In the case of `COC(=O)[C@@]1(Cc2ccc(OC)cc2)[C@H]2c3cc(C(=O)N4CCCC4)n(Cc4nc5ccccc5[nH]4)c3C[C@H]2CN1C(=O)c1ccccc1`, the z-score was 0.685.
Still for that read-out and setting: as for `O=C1O[C@@H](c2ccccc2)[C@@H](c2ccccc2)N2[C@@H](c3ccc(OCCO)cc3)[C@]3(C(=O)Nc4ccc(C#CC5=CCCCC5)cc43)[C@@H](C(=O)N3CCCCCCC3)[C@H]12`, the figure is 0.284.
Still for that read-out and setting: as for `O=C(O)[C@@]1(CCS(=O)(=O)c2ccccc2)N=C(c2ccc(OCCCO)cc2)O[C@H]1c1ccccc1`, the figure is 0.784; as for `C=CCNC(=O)[C@@H]1[C@H]2C(=O)O[C@H](c3ccccc3)[C@H](c3ccccc3)N2[C@H](c2ccc(OCCO)cc2)[C@@]12C(=O)N(C(=O)OCCOC)c1ccc(C#CCC(C(=O)OC)C(=O)OC)cc12`, 0.445.
The same measure, in the same setting: as for `[N-]=[N+]=Nc1ccccc1C[C@@]1(C(=O)N2CCCCC2)N=C(c2ccc(OCCCO)cc2)O[C@@H]1c1ccccc1`, the figure is 0.699.
Turning to `CC(=O)n1cc(C(O)C2C=CC3C(=O)NC(=O)C3N2Nc2ccccn2)c2ccccc21` (centres undefined), the z-score is -1.52.
Same read-out and setting: as for `O=C1OCCC=C[C@H]2OC34C=CCN(c5ccc(Cl)cc5)C(=O)[C@H]3N(CCCO)C(=O)[C@@H]4C12` (some centres undefined), the figure is 1.95; as for `CC(c1ccccc1)C(O)C1C=CC2C(=O)N(c3ccccc3)C(=O)C2N1Nc1ccccc1` (centres undefined), 0.618; as for `CCOC(=O)C[C@H]1[C@H](OC(=O)c2ccc(-c3ccccc3)cc2)[C@@H](NC(=O)c2ccccc2)c2cc(OCCCO)ccc2N1C(=O)c1ccc2ccccc2n1`, -0.0559.
Turning to `CCCCN1CC=CC23O[C@@H]4C=CCOC(=O)[C@@H]4[C@H]2C(=O)N(CCCCCCO)[C@@H]3C1=O` (some centres undefined), the z-score is -1.36.
Consider `COc1ccc(-c2cc3c(c(Cc4ccccc4)n2)[Si](C(C)C)(C(C)C)OC3)cn1`, for which the z-score is -0.19.
Same read-out and setting: the value for `COc1cc2c(cc1O)C(c1cccs1)N(Cc1ccc([N+](=O)[O-])o1)CC2` (centres undefined) was 0.0975.
Still for that read-out and setting: as for `[N-]=[N+]=NCc1ccccc1[C@@H]1OC(c2ccc(OCCCO)cc2)=N[C@]1(CCS(=O)(=O)c1ccccc1)C(=O)N1CCCCC1`, the figure is -0.418.
On the same count and under the same terms, the value for `CC(C)OC(=O)C=C1C[C@@H](c2cccc(Cl)c2)O[C@@H](c2cccc(Cl)c2)O1` was -0.0201; that for `Cc1ccc(S[C@]2(C(=O)NCC(C)C)CC(=O)N(Cc3cc(C(F)(F)F)cc(C(F)(F)F)c3)[C@@H]2c2ccc(CO)cc2)cc1` was 0.518; that for `O=C(O)[C@H](Cc1ccccc1)n1cc(-c2ccccc2)nn1` was -0.853.
With `COC(=O)[C@@]1(Cc2ccc(OC)cc2)[C@H]2c3cc(C(=O)N(C)C)n(Cc4ccc(C(F)(F)F)nc4)c3C[C@H]2CN1C(=O)c1ccccc1`, the z-score was -0.624.
Same read-out and setting: as for `CCCCC(O)C1C=CC2C(=O)N(C)C(=O)C2N1N1CCCCC1` (centres undefined), the figure is -0.579; as for `C=CCNC(=O)[C@H]1[C@@H]2C(=O)O[C@@H](c3ccccc3)[C@@H](c3ccccc3)N2[C@@H](c2ccc(O)cc2)[C@]12C(=O)Nc1ccc(C#CCCO)cc12`, -0.655.
Still for that read-out and setting: the value for `CO[C@H]1O[C@H](CO)[C@@H](OC(=O)Nc2ccccc2-c2ccccc2)[C@H](OC(=O)Nc2ccccc2-c2ccccc2)[C@@H]1OC(=O)Nc1ccccc1-c1ccccc1` was 0.159.
